In the library only some 8% were active in any assay of this set; here they are far more common.
KB-3-1 tox = KB-3-1 parental cell cytotoxicity; KB-3-1 viability, CellTiter-Glo ATP luminescence, 72 h; Potency, µM (series often up to 46.1 µM), hits mostly cytotoxic; 400,000 tested, 1.4% active; further: on the % scale 0 is the no-effect control and ±100 the full control effect; nearly all actives have a fitted effect of over 60% in size
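Here the drug-naive KB-3-1 line serves as comparator for MDR sub-line selectivity; cells received compound titrations, 72 h at 37 °C, then CellTiter-Glo readout.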
SW480 rerep = induces DNA re-replication in SW480 colon adenocarcinoma cells. SW480 DNA re-replication, Hoechst DNA content imaging, 48 h. Potency, µM (top dose mostly 46.1 µM), without a hit: top-dose re-replication activation, most hits filed as activators. 340,000 tested, 1.8% active; further: % of control where 0% means no effect; nearly all actives have a fitted effect of over 55% in size
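DNA re-replication was detected as more nuclei of elevated Hoechst intensity after 48 hr exposure to compound (23 nL pinned per well of 250 cells).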
HT1080 IDH1KD tx = toxicity to HT-1080 IDH1 knockdown cells (counter line) | HT-1080 IDH1 knockdown viability, ATP luminescence, 48 h | Potency, µM (top dose mostly 46.1 µM), inactives show at the highest dose activity, negative = toxicity, usual class: cytotoxic | 360,000 tested, 2% active;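 further: 0% = DMSO wells and -100% = cell-free medium wells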
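After a 2 h attachment period, IDH1KD HT-1080 cells took pin-transferred compound for 48 h at 37 °C; ATP-based luminescence after 10 min room-temperature reagent incubation reported viability.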
MCF10A rerep = inducers of DNA re-replication in MCF 10A breast cells; MCF 10A DNA re-replication, Hoechst nuclear intensity, 48 h; Potency, µM (series often up to 46.1 µM), without a hit: at the highest dose activity, positive = re-replication, hits mostly activators; 350,000 tested, 2.9% active; further: % of control where 0% means no effect; nearly all actives have a fitted effect of over 50% in size
KB-V1 MDR tox = kills drug-selected multidrug resistant KB-V1 cells; KB-V1 MDR cells viability, CellTiter-Glo, 72 h; Potency, µM (series often up to 46.1 µM), most hits filed as cytotoxic; 400,000 tested, 3.4% active; AID 1347076; further: on the % scale 0 is the no-effect control and ±100 the full control effect; nearly all actives have a fitted effect of over 60% in size
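KB-V1, DMEM (no phenol red) + 10% FBS; cpd pin-transferred, titration series; 72 h, 37 degrees C; CellTiter-Glo, luminescence. Data normalized, curve-fit.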
HT1080NT lethal = kills 2HG-producing HT-1080-NT fibrosarcoma cells. 360,000 tested, 1.6% active. HT-1080-NT fibrosarcoma viability, CellTiter-Glo ATP luminescence, 48 h. AID 686970. Potency, µM (top dose mostly 46.1 µM), for inactives: at the top dose activity, negative = less viability, most hits filed as cytotoxic;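 further: NT is the 2HG producing partner of a matched IDH1 knockdown line; 0% = DMSO-treated cells and -100% = media-only wells without cells; nearly all actives have a fitted effect of over 55% in size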
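Read-out is CellTiter-Glo luminescence after 10 minutes at room temperature, following 48 hours' compound treatment of HT-1080-NT cells (750 cells/well, RPMI, 5% FBS, 37 degrees C).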
* = called active by the depositor; i = inactive; ? = inconclusive; / = not tested or not shown; ! = repeats disagree; [ ] = remark or other dose. The call rests on the fitted dose curve; in most records, active means well fitted curve in the direction sought with a large enough effect; inconclusive means small, poorly fitted or top-dose-only effect, or another doubt; inactive means no such curve, though single readings can be large; an effect the other way counts as inactive or inconclusive. Potency means the concentration at half of the fitted maximal effect.

SMILES	KB-3-1 tox	SW480 rerep	HT1080 IDH1KD tx	MCF10A rerep	KB-V1 MDR tox	HT1080NT lethal
CC1=CN2C(=N)/C(=C\c3cn(CCCOc4ccccc4)c4ccccc34)C(=O)N=C2S1	i	/	?	3.7µM*	?	?
COc1ccc2c(c1)c(CC(=O)Nc1nnc(C3CC3)s1)c(C)n2C(=O)c1ccc(Cl)cc1	?	?	?	10µM*	?	23µM*
CC(=O)c1c(C)oc2ccc(NS(=O)(=O)c3ccc(F)cc3C)cc12	i	-4%	3%	7%	10µM*	-6%
COC(=O)CN1C(=O)C(C)(C)c2cc(S(=O)(=O)Nc3ccc(C(C)C)cc3)ccc21	i	/	/	/	i	/
Cc1oc(-c2ccc(Cl)cc2)nc1CN1CCCC(C(=O)NCc2ccccn2)C1 (stereo not drawn)	i	-3%	-1%	2%	i	-11%
Cc1c(NC(=O)COC(=O)c2cc(-c3ccc(-c4ccccc4)cc3)nc3ccccc23)c(=O)n(-c2ccccc2)n1C	9.2µM*	/	?	21µM*	4.6µM*	?
COc1ccc(-c2nc(C3CCCCC3)no2)cc1OC	i	4%	-22%	3%	16µM*	19%
CCCCCCCCCCCCN1[C@@H](CC(=O)O)c2cc(C(F)(F)F)ccc2S1(=O)=O	i	23%	-11%	16µM*	i	-8%
CCn1nnc2c(N3CCCC3)ncnc21	/	/	16%	/	/	5%
COC(=O)C1=C(C)NC(C)=C(C(=O)OC)C1c1ccc(-c2cccc(Cl)c2Cl)o1	i	14%	-28%	?	16µM*	-18%
CC1=NN(C(N)=S)C(=O)C1N=Nc1ccc(S(N)(=O)=O)cc1 (stereo not drawn)	i	0%	2%	-1%	i	-1%
CC1OC(CC(=O)O)CC2=C1C(=O)c1c(O)cccc1C2=O (stereo not drawn)	3.7µM*	?	0.26µM*	?	2.9µM*	1.3µM*
Cc1ccc(-n2c(-c3ccco3)nc3nc4ccccc4nc32)cc1	i	1µM*	-18%	?	i	1%
CCn1c(CN2CCCCC2)nc2cc(NC(=O)COc3ccc([N+](=O)[O-])cc3)ccc21	i	/	/	/	?	/
CCOC(=O)Cn1c(=O)n(C2CCCCC2)c2nc(-c3ccc(CC)cc3)nc(C(N)=O)c21	8.2µM*	/	/	/	i	/
Cc1ccc(NC2=CC(=O)C(=O)c3ccccc32)cc1	?	5.8µM*	6.3µM*	?	16µM*	10µM*
C(=N\Nc1nncc2ccccc12)/c1ccccn1	?	2.6µM*	5.2µM*	?	i	?
Cc1ccc(N=C2C(=O)Nc3ccccc32)c(C)c1	i	-6%	-1%	6%	i	-6%
COc1cc2c(cc1OC)[C@H](Cc1ccc(O)cc1)NCC2	i	?	-8%	16µM*	?	-5%
COc1ccc(NC(=O)CSC2=C(C#N)C(c3ccco3)C3=C(CCCC3=O)N2)c(OC)c1 (stereo not drawn)	i	?	11%	?	i	3%
Cc1ccc(S(=O)(=O)NCCCNS(=O)(=O)c2ccc(C)cc2)cc1	i	-2%	0%	1%	15µM*	7%
O=C(Cc1cccs1)Nc1nc(-c2ccccc2)cs1	?	-3%	?	?	16µM*	-28%
CCCCNC(=S)NNC(=O)c1csc(C(C)C)c1	i	-3%	-6%	0%	23µM*	-20%
COc1ccc(OC)c(CNc2nc3ccccc3n2CCN2CCCCC2)c1	?	24%	?	7%	4.1µM*	?
O=C(Nc1ccc2nc(-c3cccs3)c(-c3cccs3)nc2c1)N1CCOCC1	i	23µM*	?	18µM*	16µM*	-17%
SMILES	KB-3-1 tox	SW480 rerep	HT1080 IDH1KD tx	MCF10A rerep	KB-V1 MDR tox	HT1080NT lethal
CN(C)c1ccc(CNC(=O)C2CCN(S(=O)(=O)c3ccc4c(ccn4C)c3)CC2)cc1	i	/	/	/	i	/
CCOc1ccc(NC(=O)CSC2=Nc3ccccc3C3=NC(CC(=O)NCc4ccccc4OC)C(=O)N23)cc1 (stereo not drawn)	i	/	/	/	i	/
CSc1ccc(Cn2c(C)c(C(=O)NCc3ccc4c(c3)OCCO4)sc2=O)cc1	i	/	-30%	/	18µM*	0%
CC(Oc1ccc(Cl)cc1Cl)C(=O)NNC(=O)c1cccnc1 (stereo not drawn)	i	-12%	4%	-8%	i	-12%
CN(C(=O)COc1ccccc1C(=O)NCCOc1ccccc1)c1ccccc1	15µM*	1%	?	18µM*	8.2µM*	21µM*
CC(=O)C1=C(C)NC(SCc2cccc([N+](=O)[O-])c2)=C(C#N)C1c1ccco1 (stereo not drawn)	i	?	-9%	14%	10µM*	0%
CCCN1CNc2c(c(=O)[nH]c(=S)n2CCC(C)(C)C)C1	/	/	-15%	/	/	-10%
COc1ccc(C)cc1NS(=O)(=O)c1ccc2c(c1)[C@H]1C=CC[C@H]1[C@@H](c1cccc(Cl)c1)N2	i	/	/	/	i	/
CCN1CCCC1CN(Cc1cc2ccc(C)cc2[nH]c1=O)C(=S)Nc1ccc(F)cc1 (stereo not drawn)	i	-5%	-2%	6.5µM*	i	5%
O=C(N/N=C/c1cccs1)c1ccc2ncccc2c1	i	1%	-21%	0%	i	-5%
CCCCN1C(=O)C(O)(c2c[nH]c3ccccc23)c2cc(Br)ccc21 (stereo not drawn)	i	/	/	/	i	/
CC(=O)Nc1nonc1-c1nnc(SCC(=O)Nc2ccccc2Cl)n1C	i	/	/	/	i	/
C#CCOc1ccc(-c2nnc(Nc3cccc(C)c3)c3ccccc23)cc1	?	/	/	/	i	/
CN(C)c1ccc(-c2cc(O)c3ncccc3c2)cc1	i	?	/	-17%	i	/
CCN(CC)C(=O)CSc1nnc2nnc3cc(C)ccc3n12	i	14%	-6%	2%	21µM*	4%
OC(CNc1nc(C(F)(F)F)nc2ccccc12)c1ccccc1 (stereo not drawn)	?	3%	?	-2%	12µM*	?
COc1ccc(/C=C/c2cc(O)cc(OC3OC(CO)C(O)C(O)C3O)c2)cc1 (stereo not drawn)	i	0.18µM*	14%	-4%	i	-5%
COc1ccc(CCNC(=O)c2cnn3ccccc23)c(OC)c1OC	i	-16%	12%	5%	i	24%
Cc1cccc(Cc2c(C)nc3nc(SCc4cccc(F)c4)nn3c2C)c1	i	/	/	/	i	/
Cn1nnnc1SCCNCc1cc(Cl)ccc1OCc1ccccc1	i	14%	-1%	?	5.2µM*	-6%
O=C(Nc1ccc2c(c1)OCCO2)C(c1ccnc2ccccc12)n1c(=O)c(-c2ccco2)nc2ccccc21 (stereo not drawn)	i	/	0%	/	i	8%
C/C(=N\NC(=O)c1ccccc1O)c1ccc(NC(=O)Cc2ccccc2)cc1	?	12µM*	0%	-2%	16µM*	-1%

Bioassay records as filed in PubChem.
